# Activity calls are given as the source filed them. The calls were made as follows: active = hit-call score of the fitted dose curve at least 0.9, where 1 is the maximum; inactive = score below 0.9.
# Read-out: Fatty acid synthase (Homo sapiens) (UniProt P49327)
# Test: LTEA_HepaRG_FASN: Life Technologies and Expression Analysis (LTEA) Assay for Fatty Acid Synthase (FASN) using HepaRG (AID 2283448)
# Conditions: mRNA level, 48 h; actives raise or lower the signal
# Procedure: LTEA_HepaRG is a cell based, multiplexed-readout assay that uses HepaRG, a human liver cell line, with measurements taken at 48 hours after chemical dosing on a 96-well plate.LTEA_HepaRG_FASN is one of 102 assay component(s) measured in the LTEA HepaRG cell culture assay. It is a marker of Steatosis.Data from the assay component LTEA_HepaRG_FASN was analyzed into 1 endpoint. This assay endpoint, LTEA_HepaRG_FASN, was analyzed with bidirectional fitting relative to DMSO as the negative control and baseline of activity. Using a type of inducible reporter, measures of mRNA induction for gain or loss-of-signal activity can be used to understand regulation of transcription factor activity. To generalize the intended target to other relatable targets, this assay endpoint is annotated to the lyase intended target family, where the subfamily is fatty acid synthase.
# A total of 1060 chemcials from the ToxCast library were tested in eight-point concentration-response experiments. Cell culture and cytotoxicity assays were conducted at Thermo Fisher Scientific's Custom Services facility (Madison, WI). A single lot of human HepaRG cells (Thermo Fisher Scientific, Frederick, MD) was used for the cell culture experiments. 96-well format collagen type I coated plates of human HepaRG cells were prepared using established methods. Briefly, cryopreserved HepaRG cells were thawed, plated at a density of approximately 100,000 cells/well in HepaRG Thaw, Plate, and General Purpose media (HPRG770, Thermo Fisher Scientific), and incubated for 48 hours. 0.5% DMSO was selected as vehicle control to balance the requisite need of DMSO in HepaRG cultures to maintain differentiation (for example, baseline metabolism, proportions of hepatocytes vs. cholangiocytes), while enabling further hepatic receptor pathway activation (for example, PXR and CAR) in response to chemical exposure. 48 hours after plating, the culture medium was replaced with HepaRG Serum-Free Incudtion Media. Cells were exposed to each test chemical in duplicate and maintained in CO2 incubators for another 48 hours. Chemical plates were thawed to room temperature and 200x concentrations of treatment groups were prepared. 8-point conentration-reponse curves were made with the highest exposure at 100 uM, followed by half-log dilutions, all in 0.5% DMSO. Each test plate contained variouse controls, induction positive controls (1mM phenobarbital), cytotoxicity positive controls ([…] aflatoxin B1), vehicle controls (0.5% DMSO), and total lysis controls (0.5% DMSO). Cell morphology images were taken using an Essen IncuCyte FLR automated microscope, with six 96-well plates imaged in about 24 minutes. Images were captured and exported and JPEG files. Spent culture media was transfered to black-well plates for the LDH assay, and remaining media was sorted at -80 C for later use. Cells were treated with RLT buffer and frozen until shipped for gene expression analysis. Total RNA was isolated from the cell suspension in 75 uL of Buffer RLT (Qiagen, Germantown, MD 20874) by Quintiles/Expression Analysis (Durham, NC) using a custom isolation procedure. Total RNA from each plate well was transferred to a preamplification plate. Fluidigm's 96.96 Dynamic ArrayTM (Fluidigm, Amsterdam, the Netherlands) technology was used for gene expression analyses by quantitative reverse transcription polymerase chain reaction (qRT-PCR, performed by Quintiles/Expression Analysis, Durham, NC)89. Standard TaqManTM Assays (Applied Biosystems/ThermoFisher Scientific, Foster City, CA) were used to assess the expression of 93 genes selected based on their selectivity and sensitivity to important hepatic receptors known to be modulated by environmental chemicals; importance in human hepatocyte functionality; and hepatotoxicity. […]
# Sequence of Fatty acid synthase (Homo sapiens) (P49327 whole entry, looked up): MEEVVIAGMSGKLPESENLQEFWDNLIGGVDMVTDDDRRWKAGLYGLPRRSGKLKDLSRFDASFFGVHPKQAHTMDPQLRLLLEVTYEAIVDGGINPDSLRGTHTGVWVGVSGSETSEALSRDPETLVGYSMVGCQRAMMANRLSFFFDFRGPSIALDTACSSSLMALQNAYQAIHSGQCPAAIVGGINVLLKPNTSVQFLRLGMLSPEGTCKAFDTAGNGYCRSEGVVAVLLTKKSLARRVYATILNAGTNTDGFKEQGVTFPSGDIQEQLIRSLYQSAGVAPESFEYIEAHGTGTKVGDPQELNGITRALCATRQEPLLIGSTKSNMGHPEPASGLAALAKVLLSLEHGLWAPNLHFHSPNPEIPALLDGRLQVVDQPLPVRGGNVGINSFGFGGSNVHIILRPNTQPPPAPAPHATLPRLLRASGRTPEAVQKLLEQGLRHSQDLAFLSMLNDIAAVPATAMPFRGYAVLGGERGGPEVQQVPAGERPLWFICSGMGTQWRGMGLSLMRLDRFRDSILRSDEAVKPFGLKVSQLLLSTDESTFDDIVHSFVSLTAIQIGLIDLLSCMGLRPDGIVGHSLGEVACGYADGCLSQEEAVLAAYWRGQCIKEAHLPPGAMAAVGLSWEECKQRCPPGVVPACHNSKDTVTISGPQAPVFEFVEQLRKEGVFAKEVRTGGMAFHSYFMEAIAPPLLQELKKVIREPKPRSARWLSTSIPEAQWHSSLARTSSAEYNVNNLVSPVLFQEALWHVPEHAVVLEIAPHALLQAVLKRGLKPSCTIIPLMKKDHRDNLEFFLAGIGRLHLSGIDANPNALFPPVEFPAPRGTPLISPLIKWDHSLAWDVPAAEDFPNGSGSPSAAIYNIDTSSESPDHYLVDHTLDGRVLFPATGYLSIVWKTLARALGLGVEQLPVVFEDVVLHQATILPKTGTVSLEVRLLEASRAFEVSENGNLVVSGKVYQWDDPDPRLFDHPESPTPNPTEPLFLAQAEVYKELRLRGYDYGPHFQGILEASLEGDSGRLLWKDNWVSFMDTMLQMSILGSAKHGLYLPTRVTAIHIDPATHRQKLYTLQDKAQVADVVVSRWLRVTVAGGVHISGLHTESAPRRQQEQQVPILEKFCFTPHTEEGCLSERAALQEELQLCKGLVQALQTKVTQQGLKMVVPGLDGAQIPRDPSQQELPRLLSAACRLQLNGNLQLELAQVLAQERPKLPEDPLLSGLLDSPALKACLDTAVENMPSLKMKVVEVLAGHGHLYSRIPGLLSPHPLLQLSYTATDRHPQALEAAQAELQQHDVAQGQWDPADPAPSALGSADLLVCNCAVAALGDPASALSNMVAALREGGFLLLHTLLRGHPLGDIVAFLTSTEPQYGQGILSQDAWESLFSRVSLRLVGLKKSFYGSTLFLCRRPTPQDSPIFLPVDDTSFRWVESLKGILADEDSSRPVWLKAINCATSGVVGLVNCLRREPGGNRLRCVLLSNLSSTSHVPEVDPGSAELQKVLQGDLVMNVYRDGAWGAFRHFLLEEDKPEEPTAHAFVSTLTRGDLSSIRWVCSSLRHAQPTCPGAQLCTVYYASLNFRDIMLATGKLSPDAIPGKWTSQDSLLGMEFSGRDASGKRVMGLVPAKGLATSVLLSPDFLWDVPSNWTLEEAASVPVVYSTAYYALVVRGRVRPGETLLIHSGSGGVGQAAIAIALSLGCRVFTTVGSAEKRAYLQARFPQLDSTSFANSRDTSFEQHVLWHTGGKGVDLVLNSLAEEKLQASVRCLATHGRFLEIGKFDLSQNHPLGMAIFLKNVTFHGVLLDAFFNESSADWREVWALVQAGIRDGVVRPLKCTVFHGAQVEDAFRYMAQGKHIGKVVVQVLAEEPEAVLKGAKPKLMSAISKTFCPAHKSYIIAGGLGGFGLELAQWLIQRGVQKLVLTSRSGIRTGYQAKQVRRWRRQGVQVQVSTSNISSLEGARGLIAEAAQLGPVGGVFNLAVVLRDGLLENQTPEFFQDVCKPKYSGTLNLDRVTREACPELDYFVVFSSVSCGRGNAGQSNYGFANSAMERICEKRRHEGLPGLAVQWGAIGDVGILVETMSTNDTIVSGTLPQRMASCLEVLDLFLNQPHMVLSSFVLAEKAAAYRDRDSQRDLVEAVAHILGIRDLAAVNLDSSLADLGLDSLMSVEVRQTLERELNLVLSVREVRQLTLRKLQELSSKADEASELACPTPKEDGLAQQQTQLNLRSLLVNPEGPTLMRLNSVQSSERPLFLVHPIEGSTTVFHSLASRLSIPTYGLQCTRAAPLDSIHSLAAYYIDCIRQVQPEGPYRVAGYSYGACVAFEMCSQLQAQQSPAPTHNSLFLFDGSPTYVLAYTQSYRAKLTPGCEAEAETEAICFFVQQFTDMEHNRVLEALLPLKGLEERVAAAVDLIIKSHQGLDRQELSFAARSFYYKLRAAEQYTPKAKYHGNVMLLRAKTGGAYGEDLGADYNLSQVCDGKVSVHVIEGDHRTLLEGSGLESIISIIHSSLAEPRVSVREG
Structure (SMILES),outcome,AC50
Oc1c(Cl)cc(Cl)cc1Cl,inactive,–
O=C(O)C1(c2ccc3c(c2)OC[C@H](Cc2ccc(-c4ccccc4)cc2)[C@H]3O)CCCC1,–,50 µM (active)
OCCN(CCO)CCO,inactive,–
O=C(N[C@H]1CN2CCC1CC2)c1ccc2c(c1)OCCO2,inactive,–
Cc1cc(C)cc(C)c1,inactive,–
Clc1cccc(Cl)c1Cl,inactive,–
Clc1cccc(Cl)c1,inactive,–
CC(C)(C)c1ccccc1O,inactive,–
Oc1cc(Cl)c(Cl)cc1Cl,inactive,–
CC(C)O.CC(C)O.OCCN(CCO)CCO.OCCN(CCO)CCO.[Ti],inactive,–
CCCCCCCCCCCCc1cccc(S(=O)(=O)O)c1,inactive,–
N#Cc1cccnc1,inactive,–
COc1ccccc1N,inactive,–
CN(C)C(=S)S,inactive,–
